Bioassay records from PubChem.
Only some compounds are listed: those with a hit (about 1.8% of all), similar ones and a draw of the others.
PI4K2A block = qHTS for small molecular inhibitors of PI4K2A; Phosphatidylinositol 4-kinase type 2-alpha (Homo sapiens), Q9BTU6; purified PI4K2A, ADP-Glo luminescence, 1 h; hits give low values; activity change, negative = inhibition, % at 76.9 µM; 420,000 tested, 0.13% active; AID 1346378, 2018; in the data active = activity change below about -50%; inconclusive = mostly about -30% to -49%;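 also: -100% = wells without enzyme as full effect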
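In this quantitative HTS, ADP production by PI4K2A was quantified luminescently after 1 h at ambient temperature; 100 microM adenosine served as plate-quality control.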
CtBP-E1A inh = qHTS Assay for Inhibitors of the CtBP/E1A Interaction | CtBP / adenovirus E1A interaction (AlphaScreen) | AlphaScreen GST-E1A/His-CtBP binding, 1536-well; hits give low values | activity change, % (test concentration not listed) | 340,000 tested, 0.49% active
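In 5 uL wells, 23 nL compound meets equimolar GST-E1A and His-CtBP (5X stock 125 nM each) for 2 h, 37 °C. Beads (5X, 50 ug/mL) then 1 h, 37 °C, dark.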
Akt phos inh = HTS Assay for Inhibitors of Akt Phophorylation: Primary Screen; Neuro2A IGF-stimulated pAkt S473 HTRF, 20 min; hits give low values; activity change, % for hits at 50 µM; 360,000 tested, 0.32% active; in the data active = activity change below about -80%; inconclusive = mostly about -51% to -80%
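Neuro2A cells in DMEM with 0.5% FBS, overnight at 37 deg C, given compound at single 50 µM final, then IGF (6 nM final) for 20 min at 37 deg C. Lysed; phospho-Akt Ser473 by HTRF after 24 h, 665/615 ratio.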
PI5P4K alpha inh = qHTS for Inhibitors of phosphatidylinositol 5-phosphate 4-kinase (PI5P4K); Phosphatidylinositol 5-phosphate 4-kinase type-2 alpha (Homo sapiens), P48426; PI5P4Kalpha enzyme, ADP-Glo luminescence, 60 min; hits give low values; max response, %; 330,000 tested, 1.2% active; AID 652105, 2013; active = max response of -50% or lower; inconclusive = between -30% and -50%; inactive = -30% or higher; also: value at the top dose of about 77 µM
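Quantitative HTS of the MLSMR library against PI5P4Kalpha with substrate. ATP added last at 5 microM final; room temperature, 60 minutes. Remaining ATP depleted, ADP converted and read as luminescence.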
Six1-Eya2 inh = qHTS Assay for Inhibitors of the Six1/Eya2 Interaction; AlphaScreen GST-Six1/His-Eya2 binding, biochemical; hits give low values; AID 651725, 2012; activity change, % (concentration not given with the values); 360,000 tested, 0.56% active
Target sequence (O00167 whole entry, looked up): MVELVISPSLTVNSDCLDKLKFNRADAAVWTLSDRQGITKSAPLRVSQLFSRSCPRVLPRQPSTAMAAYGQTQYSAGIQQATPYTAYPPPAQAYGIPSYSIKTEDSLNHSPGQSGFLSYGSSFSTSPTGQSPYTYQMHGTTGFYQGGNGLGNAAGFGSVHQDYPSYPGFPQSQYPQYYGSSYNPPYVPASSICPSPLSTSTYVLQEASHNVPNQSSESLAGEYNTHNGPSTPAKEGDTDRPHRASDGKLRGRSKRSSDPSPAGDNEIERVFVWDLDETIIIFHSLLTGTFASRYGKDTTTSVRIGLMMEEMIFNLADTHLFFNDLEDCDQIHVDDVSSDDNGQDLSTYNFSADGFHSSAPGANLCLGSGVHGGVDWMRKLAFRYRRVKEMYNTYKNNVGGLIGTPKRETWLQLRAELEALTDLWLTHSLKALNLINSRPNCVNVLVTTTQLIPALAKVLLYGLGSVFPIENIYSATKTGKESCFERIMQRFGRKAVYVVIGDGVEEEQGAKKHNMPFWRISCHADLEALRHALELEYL
Target sequence (Q15475 whole entry, looked up): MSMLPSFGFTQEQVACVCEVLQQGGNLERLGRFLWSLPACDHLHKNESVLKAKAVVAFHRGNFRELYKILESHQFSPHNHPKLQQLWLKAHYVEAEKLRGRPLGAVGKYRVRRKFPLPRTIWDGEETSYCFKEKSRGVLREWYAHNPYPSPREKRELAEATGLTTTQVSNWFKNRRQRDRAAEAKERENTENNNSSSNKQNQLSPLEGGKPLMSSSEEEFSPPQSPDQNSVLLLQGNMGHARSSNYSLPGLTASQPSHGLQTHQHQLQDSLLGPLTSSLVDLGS
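Compounds are tested against tagged Six1 and Eya2 proteins bridged by glutathione donor and nickel acceptor beads; after a one-hour incubation at 37 °C without light, AlphaScreen emission is recorded.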
* marks the source's active call; other numbers are inactive results; i = inactive; ? = inconclusive; · = no result given. Rule as the data show it, unless noted: active = activity change below about -65%; inconclusive = mostly about -30% to -63%; inactive = weaker than that. Unless noted, % is scaled to controls: 0 for no effect and ±100 for the full control effect.

SMILES | PI4K2A block | CtBP-E1A inh | Akt phos inh | PI5P4K alpha inh | Six1-Eya2 inh
CC(C)Oc1ccccc1/C=N/Nc1ccccc1[N+](=O)[O-] | -3.0 | -75.8* | i | 4.9 | -72.1*
CC=CCn1c(SCc2ccccc2)nc2c1c(=O)[nH]c(=O)n2C | -1.7 | -0.5 | i | -58.4* | -1.6
O=C(/C=C/c1ccco1)Oc1cc(Br)cc(/C=N/NC(=O)c2ccccc2O)c1 | 42.3 | -92.2* | i | 3.1 | -88.5*
O=C(CN1C(=O)c2ccccc2C1=O)Nc1cccc(S(=O)(=O)Nc2ccccc2Cl)c1 | -2.8 | -68.4* | i | 2.9 | -67.8*
COc1ccccc1C(=O)NC(=O)COC(=O)c1ccc(Cl)cc1[N+](=O)[O-] | 1.5 | -8.0 | i | 1.4 | 0.9
Cc1ccc(NC2=NCCC2)cc1Cl | -3.9 | -0.4 | i | 1.1 | 2.7
O=C1OCCC1Sc1nnc(-c2ccc(O)cc2)o1 (stereo unspecified) | -3.4 | 2.7 | i | -14.9 | -1.9
Cc1cccc(C(=O)NC(=O)Nc2c(C)cc(C)nc2C)c1 | 3.0 | 0.0 | i | 5.0 | -9.6
C/C(=N\NC(=O)Cc1cccn1C)c1ccco1 | -5.1 | ? | i | -7.6 | -1.0
Cc1ccc(C(=O)OCn2ncc(Cl)c(Cl)c2=O)cc1 | 15.7 | 9.9 | i | · | -11.0
O=C(Nc1nnc(C2CC2)s1)C1Cc2ccccc2CN1S(=O)(=O)c1cccs1 (stereo unspecified) | -16.2 | ? | i | -60.0* | ?
Oc1ccc(CN2CCC(Cc3ccccc3)CC2)c2cccnc12 | -1.6 | ? | i | -1.2 | -72.6*
O=C(/C=C/c1ccccc1Cl)Nc1ccncc1 | -1.7 | -15.6 | i | 7.0 | 1.2
COc1ccccc1N=c1oc2cc(O)ccc2cc1C(=O)NCC1CCCO1 (stereo unspecified) | -11.1 | 1.8 | i | · | -5.6
O=[N+]([O-])c1ccc(N2CCN(C(=S)NC3CCCCC3)CC2)cc1 | -1.5 | -24.4 | -112.4%* | 6.5 | -17.1
O=C(NCc1ccccc1)C1CCCN1S(=O)(=O)c1ccc(F)cc1 (stereo unspecified) | 1.3 | -81.0* | i | -4.9 | -0.5
OCc1ccccc1CNCc1ccccc1 | 2.5 | 2.6 | i | · | 3.8
O=C(NCc1ccc(F)cc1)C1CCN(S(=O)(=O)c2cccnc2)CC1 | 2.9 | -2.1 | i | -0.3 | 3.8
Fc1ccc(CNc2ccc(N3CCN(Cc4ccccc4)CC3)cc2)cc1 | -5.1 | -73.5* | i | 0.2 | -72.3*
Cc1nn(-c2ccccc2)c2[nH]c(=O)c(CNc3ccc(N4CCOCC4)cc3)cc12 | -19.8 | -69.1* | i | -25.3 | -69.7*
CCCCCOC(=O)Nc1nc(=O)n([C@@H]2O[C@H](C)[C@@H](O)[C@H]2O)cc1F | -3.2 | · | · | · | ·
Oc1c(Br)cc(/C=N/n2c(-c3ccccc3)n[nH]c2=S)c(O)c1Br | -4.1 | · | i | -84.7* | ?
CS(=O)(=O)c1ccc(-c2nnc(NC(=O)c3ccco3)o2)cc1 | 2.1 | -5.8 | i | 2.9 | 0.5
Cc1c(CC(=O)NCCCC(=O)O)c(=O)oc2cc3occ(-c4ccccc4)c3cc12 | -1.4 | -28.1 | i | -5.9 | ?
NS(=O)(=O)c1ccc(N=Nc2c[nH]c(=O)c(O)c2)cc1 | -61.6* | ? | i | -62.7* | ?
SMILES | PI4K2A block | CtBP-E1A inh | Akt phos inh | PI5P4K alpha inh | Six1-Eya2 inh
COc1cc(NC(=O)c2cccs2)c(OC)cc1NC(=O)Cc1ccccc1 | -2.5 | -6.0 | i | 2.8 | -80.6*
CC(=Cc1ccccc1)C=C1SC(=S)N(CCCC(=O)Nc2ccc(C(=O)O)c(O)c2)C1=O | -8.7 | -20.3 | i | -56.5* | -17.3
Nc1c(/C=C2/C=CC(=O)C(O)=C2)c(=O)nc2sc(CC(=O)N3CCCC3)nn12 | 0.3 | · | i | -55.7* | ?
N#Cc1cc2c(nc1SCc1ccccc1)CCCCC2 | -3.5 | 52.4 | i | -12.6 | 39.6
CCCCCCCCC(=O)c1c(OC)oc(C=O)cc1=O | -10.8 | 1.6 | i | -83.9* | -5.8
CCN(CC)c1ccc(C(=O)O)cc1 | -3.0 | · | i | 6.9 | 11.5
Cc1cccc(NC(=S)NCCc2ccccn2)c1 | 2.0 | -1.7 | i | -4.2 | 4.4
CCCOc1ccc(N)cc1N | -58.3* | -14.6 | i | -64.6* | -13.4
Cc1cc(C)c(NC(=O)C2CCCN2C)c(C)c1 (stereo unspecified) | 1.0 | 4.2 | -101.2%* | 0.8 | -0.1
CC(=O)c1ccccc1NC(=O)COC(=O)c1ccccc1NC(=O)c1ccccc1 | 0.8 | -1.6 | i | 9.2 | 8.3
COc1ccc2ccccc2c1C1CC(=O)N2CN(Cc3ccco3)CSC2=C1C#N (stereo unspecified) | -4.4 | -3.3 | i | ? | -0.1
COc1cc(OC)cc(C(=O)Nc2ccc([N+](=O)[O-])cn2)c1 | -2.5 | 2.9 | i | -13.3 | 2.8
C/C(=N\NC(=O)c1ccc(O)cc1)c1ccc2c(c1)Nc1ccccc1S2 | -2.5 | -17.4 | i | -76.6* | -9.2
O=C(O)C1Nc2c(O)cc(Cl)c([N+](=O)[O-])c2C2C=CCC12 (stereo unspecified) | ? | · | i | -84.5* | ?
c1ccc2c(-c3cncc4ccccc34)cncc2c1 | 4.6 | -0.2 | i | -73.3* | -7.0
Cc1ccc(S(=O)(=O)N2Cc3ccccc3CC2C(=O)Nc2ccc3c(c2)OCO3)cc1 (stereo unspecified) | -22.3 | -8.2 | i | -50.5* | -16.7
Cc1ccc(-c2cc(C(=O)NCc3ccccc3Cl)c3ccccc3n2)cc1C | 0.3 | · | · | · | ·
O=C(NCC1CCCCC1)C1(CC2CC(c3cccc(Br)c3)=NO2)CCNCC1 (stereo unspecified) | 1.1 | -3.4 | i | -7.0 | -1.6
CC(OC(=O)C1=Cc2ccccc2OC1)C(=O)NCC1CCCO1 (stereo unspecified) | -3.6 | -7.9 | i | -63.3* | -15.4
Cc1ncc(CO)c(/C=N/NC(=O)c2ccoc2C)c1O | -7.3 | -86.9* | i | -0.1 | -82.0*
Nc1nc2ccc(C(=O)NCCOC(=O)C3CCCCC3)cc2s1 | -3.5 | · | i | -13.5 | -77.1*
CCOC(=O)c1sc(NC(=O)C(C)C)c(C#N)c1C | -5.6 | 0.0 | i | -68.0* | -10.6
Cc1c(OCC(=O)NCCCN2CCCC2=O)ccc2c3c(c(=O)oc12)CCC3 | -9.2 | -16.1 | i | 6.1 | -12.7
COc1cc(CCNc2ccc3nnc(-c4ccccc4)n3n2)cc(OC)c1OC | 0.1 | -90.0* | i | 7.7 | -80.0*
CCOC(=O)N1CCN(Cc2nc3cc(NC(=O)C(C)C)ccc3n2C)CC1 | 0.9 | 11.0 | i | -3.1 | 0.5
